In PubChem BioAssay one finds fold change, cell count and z-score data, which are given here for 20 molecules.

Test [1] is described as follows: sensitizers of A549 cells to miR-34 induction, primary screen, imaging, A549 dox-inducible miR-34, nuclei and caspase counts (AID 1347080;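 active = compounds whose cell count with miR-34 switched on is under 0.7 times the count with it off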). Conditions: A549 miR-34 inducible, Hoechst nuclei count, 48 h.
The nature of test [2]: survival rescue of mitochondrial mutant cells in low glucose, primary screen, MELAS cybrids, Rieske KO mouse fibroblasts, CellTiter-Glo (AID 1508586).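 Note: z relative to plate mean and SD of compound and empty wells.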 Background: In ATP-based viability assays light output follows the ATP content of the culture.
[3] abbreviates: stronger effect = lower value, cell number ratio, induced over uninduced.
[4] abbreviates: measured here: relative caspase fold change +Dox/-Dox.
Setting [5] is: measured here: total cells with miR-34 induction, stronger effect = lower value.
Where [6] appears, read: measured here: total cells without miR-34 induction.
The mark [7] stands for this setting: MELAS cybrid survival, CellTiter-Glo 48 h, stronger effect = higher value.
The mark [8] stands for this setting: Rieske KO mouse fibroblast survival, CellTiter-Glo 72 h.

The structures appear in SMILES notation. Active and inactive are the calls of the source.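 Rule for the calls, unless noted: active = mean z-score across replicates of 1.96 or higher in either the MELAS or the Rieske mutant cell line; inactive = the rest.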
Note: test concentration not given here.

For the molecule `S=C=Nc1cccc(NC(=S)NCCCCNC(=S)Nc2cccc(N=C=S)c2)c1`, the results for the fold change in test [1] (setting [3]) and in test [1] (setting [4]) were 0.972 (inactive) and 0.614, respectively. The cell count in test [1] (setting [5]) amounted to 7440; in test [1] (setting [6]), 7650. Besides, the z-score in test [2] (setting [7]) was -0.615 (inactive); in test [2] (setting [8]) it was 0.0526.
Take `CCOC(=O)c1ccc(N2NC(=O)C(=Cc3ccc([N+](=O)[O-])o3)C2=O)cc1`: the fold change in test [1] (setting [3]) was 0.912 (inactive); in test [1] (setting [4]) it was 0.455. Moreover, the values for the cell count in test [1] (setting [5]) and in test [1] (setting [6]) were 7420 and 8150, respectively. The values for the z-score in test [2] (setting [7]) and in test [2] (setting [8]) were -0.255 (inactive) and -2.84, respectively.
`CCC(=O)O[C@@]1(C(=O)CCl)[C@@H](C)C[C@H]2[C@@H]3CCC4=CC(=O)C=C[C@]4(C)[C@]3(F)[C@H](O)C[C@@]21C`: the fold change was 0.838 (inactive) in test [1] (setting [3]) and 0.869 in test [1] (setting [4]). Further, the results for the cell count in test [1] (setting [5]) and in test [1] (setting [6]) were 5560 and 6630, respectively. Besides, the z-score in test [2] (setting [7]) was -0.516 (inactive); in test [2] (setting [8]), -0.656.
Turning to `CCn1c(N)c(C(=O)NC)c(=O)c2ccc(C#C[C@@](C)(O)COC)nc21`, the fold change was 0.913 (inactive) in test [1] (setting [3]) and 0.578 in test [1] (setting [4]). Moreover, the cell count worked out at 6630 in test [1] (setting [5]) and 7260 in test [1] (setting [6]). Moreover, the z-score was -0.356 (inactive) in test [2] (setting [7]) and -0.157 in test [2] (setting [8]).
Take `C=C1C(CO)C(O)CC1n1cnc2c(=O)[nH]c(N)nc21` (stereo not given): the figures for the fold change in test [1] (setting [3]) and in test [1] (setting [4]) were 1.01 (inactive) and 0.924, respectively. For the same molecule, the cell count turned out to be 7270 in test [1] (setting [5]) and 7170 in test [1] (setting [6]). Besides, the z-score in test [2] (setting [7]) was -0.366 (inactive); in test [2] (setting [8]), -0.0519.
As to `CC(C)c1nc(CN(C)C(=O)NC(CCN2CCOCC2)C(=O)NC(CCC(Cc2ccccc2)NC(=O)OCc2cncs2)Cc2ccccc2)cs1` (stereo not given), the values for the fold change in test [1] (setting [3]) and in test [1] (setting [4]) were 0.977 (inactive) and 0.47, respectively. Besides, the cell count in test [1] (setting [5]) was 5730; in test [1] (setting [6]), 5860. Also, the z-score was -0.312 (inactive) in test [2] (setting [7]) and -0.261 in test [2] (setting [8]).
As to `CC1COC2=C1C(=O)C(=O)c1c2ccc2c1CCCC2(C)C` (stereo not given), the fold change was 1.09 (inactive) in test [1] (setting [3]) and 0.507 in test [1] (setting [4]). Further, the cell count worked out at 2070 in test [1] (setting [5]) and 1890 in test [1] (setting [6]). In addition, the values for the z-score in test [2] (setting [7]) and in test [2] (setting [8]) were -0.382 (inactive) and -0.5, respectively.
Turning to `O=C(O)CCCCC1SC[C@@H]2NC(=O)N[C@H]12` (stereo not given in full), the fold change was 0.883 (inactive) in test [1] (setting [3]) and 0.431 in test [1] (setting [4]). Moreover, the cell count in test [1] (setting [5]) turned out to be 8160; in test [1] (setting [6]) it was 9250. The z-score is -0.0238 (inactive) in test [2] (setting [7]) and -0.137 in test [2] (setting [8]).
Take `CC1CCN(CCC2CCCN2S(=O)(=O)c2cccc(O)c2)CC1` (stereo not given): the fold change in test [1] (setting [3]) was 0.96 (inactive); in test [1] (setting [4]) it was 0.546. In addition, the cell count in test [1] (setting [5]) stood at 7750; in test [1] (setting [6]), 8080. Also, the z-score in test [2] (setting [7]) was -0.371 (inactive); in test [2] (setting [8]), -0.0766.
For the molecule `CC1COC(Nc2ccc3ncnc(Nc4ccc(OCc5nccs5)c(Cl)c4)c3c2)=N1` (stereo not given), the fold change is 0.841 (inactive) in test [1] (setting [3]) and 0.704 in test [1] (setting [4]). For the same molecule, the cell count was determined as 6940 in test [1] (setting [5]) and 8260 in test [1] (setting [6]). For the same molecule, the z-score in test [2] (setting [7]) was 0.156 (inactive); in test [2] (setting [8]) it was -0.466.
With `NC1CC1c1ccc(-c2cccc(O)c2)cc1` (stereo not given), the fold change was 0.891 (inactive) in test [1] (setting [3]) and 0.382 in test [1] (setting [4]). Moreover, the cell count was 7530 in test [1] (setting [5]) and 8450 in test [1] (setting [6]). The z-score was -0.398 (inactive) in test [2] (setting [7]) and 0.0465 in test [2] (setting [8]).
As for `CCOC(=O)Nc1cc(-c2ccc(C)c(NS(C)(=O)=O)c2)nn2c(C)nnc12`, the fold change in test [1] (setting [3]) is 1.01 (inactive); in test [1] (setting [4]), 0.716. Further, the results for the cell count in test [1] (setting [5]) and in test [1] (setting [6]) were 4010 and 3970, respectively. In addition, the z-score in test [2] (setting [7]) was -0.585 (inactive); in test [2] (setting [8]), -4.44.
On to `CCCC(NC(=O)C1[C@H]2CCC[C@H]2CN1C(=O)C(NC(=O)C(NC(=O)c1cnccn1)C1CCCCC1)C(C)(C)C)C(=O)C(=O)NC1CC1` (stereo not given in full), for which the fold change was 0.872 (inactive) in test [1] (setting [3]) and 1.37 in test [1] (setting [4]). In addition, the cell count was 5460 in test [1] (setting [5]) and 6260 in test [1] (setting [6]). Further, the z-score in test [2] (setting [7]) is -0.469 (inactive); in test [2] (setting [8]), 0.214.
For the molecule `CC(C)C(=O)Oc1ccc(CO)cc1C(CCN(C(C)C)C(C)C)c1ccccc1` (stereo not given), the figures for the fold change in test [1] (setting [3]) and in test [1] (setting [4]) were 0.941 (inactive) and 0.385, respectively. Besides, the cell count came out at 8240 in test [1] (setting [5]) and 8760 in test [1] (setting [6]). Also, the z-score in test [2] (setting [7]) was 0.0306 (inactive); in test [2] (setting [8]), 0.055.
Regarding `Nc1ncn(C2CC(O)C(CO)O2)c(=O)n1` (stereo not given), the fold change was 0.936 (inactive) in test [1] (setting [3]) and 0.727 in test [1] (setting [4]). The cell count in test [1] (setting [5]) came to 7530; in test [1] (setting [6]), 8050. In addition, the z-score was -0.461 (inactive) in test [2] (setting [7]) and 0.644 in test [2] (setting [8]).
As for `CS(=O)(=O)c1ccc(C(O)C(CO)NC(=O)C(Cl)Cl)cc1` (stereo not given), the fold change in test [1] (setting [3]) was 0.959 (inactive); in test [1] (setting [4]) it was 1.06. The results for the cell count in test [1] (setting [5]) and in test [1] (setting [6]) were 8650 and 9010, respectively. The values for the z-score in test [2] (setting [7]) and in test [2] (setting [8]) were -0.348 (inactive) and 0.589, respectively.
Regarding `CC(CS)C(=O)N1CCCC1C(=O)O` (stereo not given), the fold change in test [1] (setting [3]) was 1.01 (inactive); in test [1] (setting [4]), 0.525. Besides, the cell count in test [1] (setting [5]) turned out to be 8320; in test [1] (setting [6]) it was 8250. Further, the z-score was -0.2 (inactive) in test [2] (setting [7]) and -0.263 in test [2] (setting [8]).
In the case of `O=C(CS(=O)Cc1ccco1)NCC=CCOc1cc(CN2CCCCC2)ccn1` (stereo not given), the values for the fold change in test [1] (setting [3]) and in test [1] (setting [4]) were 0.878 (inactive) and 0.735, respectively. In addition, the cell count in test [1] (setting [5]) came out at 8120; in test [1] (setting [6]) it was 9240. Moreover, the values for the z-score in test [2] (setting [7]) and in test [2] (setting [8]) were -0.242 (inactive) and -0.613, respectively.
`CC(C)(C)NC(=O)C1CC[C@H]2[C@@H]3CC[C@H]4NC(=O)C=C[C@]4(C)[C@@H]3CC[C@]12C` (stereo not given in full): the figures for the fold change in test [1] (setting [3]) and in test [1] (setting [4]) were 1.03 (inactive) and 1.3, respectively. Besides, the cell count in test [1] (setting [5]) is 8400; in test [1] (setting [6]), 8170. In addition, the z-score in test [2] (setting [7]) was -0.417 (inactive); in test [2] (setting [8]), 0.72.
On to `CC(C)C(C(=O)Nc1ccc(C(=O)NO)cc1)c1ccccc1` (stereo not given), for which the fold change in test [1] (setting [3]) is 0.964 (inactive); in test [1] (setting [4]), 0.891. Moreover, the cell count is 1000 in test [1] (setting [5]) and 1040 in test [1] (setting [6]). Further, the results for the z-score in test [2] (setting [7]) and in test [2] (setting [8]) were 2.39 (active) and 0.0158, respectively.
